# Data published in PubChem BioAssay (Tox21).
# Unmarked numbers belong to inactive results. Inconclusive results are not listed. Entries that show only a call come without a potency. Calls of active or inactive are those of the source. Unless noted, calls come from the whole dose curve.
# Tests used:
# [1] = Nuclear factor erythroid 2-related factor 2/antioxidant responsive element (Nrf2/ARE) small molecule agonists: qHTS cell viability counter screen in human keratinocytes (AID 1919968; active = well fitted curve in the direction sought with a large enough effect in the repeat runs; an effect the other way counts as inactive or inconclusive; note: nearly all actives have a fitted effect of over 55% in size)
# Outline: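 CellTiter-Fluor fluorescence, read 1 h after reagent, gave viability in the same wells as the ARE-luciferase assay. KeratinoSens cells (1,500/well) had 23 h compound exposure at 37 C/5% CO2 following 5 h plating.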
# [2] = Nuclear factor erythroid 2-related factor 2/antioxidant responsive element (Nrf2/ARE) small molecule agonists: luciferase reporter gene qHTS assay in human keratinocytes (AID 1919969); note: nearly all actives have a fitted effect of over 35% in size; note: potency is the fitted concentration of half-maximal effect
# [3] = target: Gonadotropin-releasing hormone receptor (Homo sapiens) (UniProt P30968); assay: Human gonadotropin-releasing hormone receptor (GnRHR) small molecule agonists, calcium flux assay in GnRHR-HEK293 cells (AID 1920063); note: nearly all actives have a fitted effect of over 35% in size
# Sequence of Gonadotropin-releasing hormone receptor (Homo sapiens) (P30968 whole entry, looked up): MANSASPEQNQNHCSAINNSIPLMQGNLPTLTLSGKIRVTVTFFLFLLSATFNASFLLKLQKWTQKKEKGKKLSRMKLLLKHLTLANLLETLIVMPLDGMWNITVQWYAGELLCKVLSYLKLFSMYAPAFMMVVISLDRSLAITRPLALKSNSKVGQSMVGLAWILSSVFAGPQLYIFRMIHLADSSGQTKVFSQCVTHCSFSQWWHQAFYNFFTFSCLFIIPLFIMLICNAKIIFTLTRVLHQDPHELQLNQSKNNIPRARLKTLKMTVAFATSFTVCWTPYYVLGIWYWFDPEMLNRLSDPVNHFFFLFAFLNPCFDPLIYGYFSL
# Outline: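 Agonist mode: compounds at 15 concentrations, in triplicate, went onto calcium dye-loaded GnRHR-HEK293 cells. Intracellular calcium was then followed as 480/540 nm fluorescence at 1 s intervals over 3 min.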
# [4] = target: KiSS-1 receptor (Homo sapiens) (UniProt Q969F8); assay: Human kisspeptin (KISS1R) small molecule agonists, calcium flux assay in KISS1R-HEK293 cells (AID 1920064; active = well fitted curve in the direction sought with a large enough effect in the repeat runs; an effect the other way counts as inactive or inconclusive)
# Sequence of KiSS-1 receptor (Homo sapiens) (Q969F8 whole entry, looked up): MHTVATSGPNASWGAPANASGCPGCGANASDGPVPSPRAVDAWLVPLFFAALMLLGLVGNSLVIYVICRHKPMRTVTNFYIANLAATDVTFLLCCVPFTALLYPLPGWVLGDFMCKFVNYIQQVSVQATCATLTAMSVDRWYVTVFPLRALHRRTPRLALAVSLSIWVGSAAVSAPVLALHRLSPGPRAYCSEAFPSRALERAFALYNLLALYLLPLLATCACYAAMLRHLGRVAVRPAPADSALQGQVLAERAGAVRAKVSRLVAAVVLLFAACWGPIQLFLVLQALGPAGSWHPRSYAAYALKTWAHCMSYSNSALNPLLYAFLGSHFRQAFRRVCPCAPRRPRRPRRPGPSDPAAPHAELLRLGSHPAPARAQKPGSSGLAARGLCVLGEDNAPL
# Outline: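 Agonist mode: intracellular calcium rise tracked at 1 s intervals over 3 min (480/540 nm) immediately after compound addition to dye-loaded KISS1R-HEK293 stable cells. Each compound tested at 15 concentrations in triplicate.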
# [5] = G protein-coupled receptor (GPCR) small molecule agonists, calcium flux assay: HEK293 wild type cell line counter screen (AID 1920065)
# Outline: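 Calcium flux counter screen: compound added in agonist mode at 15 concentrations in triplicate to dye-loaded parental HEK293 cells. Fluorescence (480/540) read kinetically for 3 min; ATP served as positive control.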
# [6] = p53 small molecule agonists, cell-based qHTS assay with human liver microsomes (AID 1963577)
# Outline: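 Compounds act here after metabolic activation: human liver microsomes and NADPH, both at 0.5 mg/mL final, were co-added to p53RE-bla cells. Incubation ran 16 h at 37 C, followed by LiveBLAzer detection.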
# [7] = p53 small molecule agonists, cell-based qHTS assay with rat liver microsomes (AID 1963578)
# Outline: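 Read-out is beta-lactamase reporter fluorescence (LiveBLAzer, 2 h, room temperature, dark) in p53RE-bla cells treated 16 h at 37 C with compound, rat liver microsomes and NADPH, both 0.5 mg/mL final.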
# [8] = p53 small molecule agonists, cell-based qHTS assay with human liver microsomes: qHTS cell viability counter screen (AID 1963579); note: nearly all actives have a fitted effect of over 45% in size
# Outline: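 Cells carrying the p53 response-element beta-lactamase reporter are treated for 16 h at 37 C with test compounds in the presence of human liver microsomes and NADPH (both 0.5 mg/mL final); ATP-based CellTiter-Glo luminescence then reports viability.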
# [9] = p53 small molecule agonists, cell-based qHTS assay with rat liver microsomes: qHTS cell viability counter screen (AID 1963580); note: nearly all actives have a fitted effect of over 45% in size
# Outline: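 Cytotoxicity counter screen: intracellular ATP read by CellTiter-Glo luminescence in the p53 reporter wells. HCT-116 p53RE-bla cells were treated for 16 h at 37 C alongside rat liver microsomes and NADPH, each 0.5 mg/mL final.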
# [10] = p53 small molecule agonists, cell-based qHTS assay: qHTS cell viability counter screen (AID 1963581); note: nearly all actives have a fitted effect of over 45% in size
# Outline: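 Counter screen read by CellTiter-Glo luminescence (ATP content, 30 min at room temperature), run in the same wells as the beta-lactamase reporter read. HCT-116 p53RE-bla cells saw compounds for 16 h at 37 C.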
# [11] = p53 small molecule agonists, cell-based qHTS assay (AID 1963582; active = well fitted activation curve with a large enough effect in the signal ratio in the repeat runs, not every such curve was filed as active; the % refers to the signal ratio; note: potency is the fitted concentration of half-maximal effect)
# Outline: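 Read-out is beta-lactamase FRET fluorescence after 2 h at room temperature with LiveBLAzer B/G substrate. p53 response element-bla cells were treated 16 h at 37 C with compounds in DMSO, added 5 h after seeding.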
# [12] = target: 5-hydroxytryptamine receptor 2A (Homo sapiens) (UniProt P28223); assay: 5-hydroxytryptamine receptor 2A (HTR2A) small molecule antagonists, cell-based qHTS assay (AID 1963586); note: nearly all actives have a fitted effect of over 45% in size
# Sequence of 5-hydroxytryptamine receptor 2A (Homo sapiens) (P28223 whole entry, looked up): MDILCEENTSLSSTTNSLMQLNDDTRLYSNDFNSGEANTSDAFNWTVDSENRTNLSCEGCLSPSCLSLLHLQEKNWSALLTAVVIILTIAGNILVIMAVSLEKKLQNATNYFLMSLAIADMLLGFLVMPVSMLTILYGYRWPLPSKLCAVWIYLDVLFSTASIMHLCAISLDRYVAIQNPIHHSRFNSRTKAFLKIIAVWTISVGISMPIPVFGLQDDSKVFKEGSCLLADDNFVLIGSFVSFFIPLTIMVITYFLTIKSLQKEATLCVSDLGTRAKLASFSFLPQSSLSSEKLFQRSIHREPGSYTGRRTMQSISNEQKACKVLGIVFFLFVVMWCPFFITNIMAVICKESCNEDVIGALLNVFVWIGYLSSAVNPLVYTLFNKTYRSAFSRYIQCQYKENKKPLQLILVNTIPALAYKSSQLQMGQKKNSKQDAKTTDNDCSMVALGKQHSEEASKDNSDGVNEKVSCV
# Outline: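 CHO cells stably expressing human HTR2A were plated for 18 h at 37 C, then loaded with calcium dye for 1 h. Compounds were preincubated 5 min at room temperature before DOI (4 nM solution) was added. Kinetic fluorescence was read for 3 min.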
# [13] = target: 5-hydroxytryptamine receptor 2A (Homo sapiens) (UniProt P28223); assay: 5-hydroxytryptamine receptor 2A (HTR2A) small molecule agonists, cell-based qHTS assay (AID 1963587); note: nearly all actives have a fitted effect of over 30% in size
# Outline: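 Kinetic calcium-flux fluorescence (2 min, 1 sec intervals) after compound addition in agonist mode. HTR2A-CHO cells were cultured 18 h, then dye-loaded 1 h at 37 C.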
# [14] = target: Muscarinic acetylcholine receptor M1 (Homo sapiens) (UniProt P11229); assay: Cholinergic receptor muscarinic 1 (CHRM1) small molecule antagonists, cell-based qHTS assay (AID 1963588); note: nearly all actives have a fitted effect of over 40% in size
# Sequence of Muscarinic acetylcholine receptor M1 (Homo sapiens) (P11229 whole entry, looked up): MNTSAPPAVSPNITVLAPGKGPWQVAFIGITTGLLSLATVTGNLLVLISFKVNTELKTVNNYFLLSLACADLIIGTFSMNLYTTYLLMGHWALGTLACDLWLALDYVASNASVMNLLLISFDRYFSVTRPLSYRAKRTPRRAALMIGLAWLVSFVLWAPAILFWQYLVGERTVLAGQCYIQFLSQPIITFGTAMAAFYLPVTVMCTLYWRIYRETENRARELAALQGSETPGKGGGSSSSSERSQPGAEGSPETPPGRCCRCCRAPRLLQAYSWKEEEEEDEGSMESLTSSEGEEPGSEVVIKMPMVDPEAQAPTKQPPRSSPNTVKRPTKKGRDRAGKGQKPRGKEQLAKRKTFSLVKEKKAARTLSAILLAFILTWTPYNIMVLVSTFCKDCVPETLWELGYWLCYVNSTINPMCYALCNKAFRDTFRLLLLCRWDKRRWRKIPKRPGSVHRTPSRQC
# Outline: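 Compounds were tested at 15 concentrations in three independent runs. Dye-loaded CHRM1-CHO cells were exposed 5 min at room temperature before stimulation by acetylcholine added at 50nM. Intracellular calcium was read kinetically on FDSS for 3 min.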
# [15] = target: Muscarinic acetylcholine receptor M1 (Homo sapiens) (UniProt P11229); assay: Cholinergic receptor muscarinic 1 (CHRM1) small molecule agonists, cell-based qHTS assay (AID 1963589); note: nearly all actives have a fitted effect of over 35% in size
# Outline: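 Agonist-mode calcium-flux screen: compounds at 15 concentrations, three independent runs, were pin-transferred onto dye-loaded human CHRM1-CHO cells. Fluorescence was then recorded kinetically every second over minutes.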
# [16] = cAMP Responsive Elements (CRE) small molecule agonists, cell-based qHTS assay (AID 1963590)
# Outline: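 Agonist mode: compound added to CRE-bla HEK 293T cells (2,000/well, 18 h after plating) for 3 h at 37 C/5% CO2. Reporter activity detected via FRET beta-lactamase substrate, 2 h room-temperature loading.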
# [17] = cAMP Responsive Elements (CRE) small molecule antagonists, cell-based qHTS assay (AID 1963591; active = well fitted inhibition curve with a large enough effect in the signal ratio in the repeat runs, not every such curve was filed as active; the % refers to the signal ratio)
# Outline: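 Antagonist mode: compounds are added alongside the adenylyl cyclase activator NKH477 (0.25 uM final) to CRE-bla HEK293T cells for 3 h. LiveBLAzer FRET substrate, 2 h at room temperature, reports bla expression.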
# [18] = target: Beta-2 adrenergic receptor (Homo sapiens) (UniProt P07550); assay: Adrenergic beta2 receptor (ADRB2) small molecule antagonists, cell-based qHTS assay (AID 1963592); note: series mostly up to about 92 µM; nearly all actives have a fitted effect of over 50% in size
# Sequence of Beta-2 adrenergic receptor (Homo sapiens) (P07550 whole entry, looked up): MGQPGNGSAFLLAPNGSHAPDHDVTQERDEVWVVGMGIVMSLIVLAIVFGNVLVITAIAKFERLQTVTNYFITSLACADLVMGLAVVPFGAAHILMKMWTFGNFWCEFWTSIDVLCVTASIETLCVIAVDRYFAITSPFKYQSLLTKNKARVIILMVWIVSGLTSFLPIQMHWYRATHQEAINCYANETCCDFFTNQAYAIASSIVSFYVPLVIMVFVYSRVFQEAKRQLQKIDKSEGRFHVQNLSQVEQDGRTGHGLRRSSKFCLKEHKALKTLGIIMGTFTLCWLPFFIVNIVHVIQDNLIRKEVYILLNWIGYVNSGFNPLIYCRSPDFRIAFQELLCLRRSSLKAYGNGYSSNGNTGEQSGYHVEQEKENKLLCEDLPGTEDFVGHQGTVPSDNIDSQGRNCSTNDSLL
# Outline: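 Assay format: CHO-ADRB2 cells, 18-20hr seeding at 37C/5% CO2, then compound plus 1nM isoproterenol agonist mix for 0.5hr RT. Homogeneous time-resolved fluorescence cAMP detection after 1hr, expressed as 665/615 nm ratio.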
# [19] = target: D(2) dopamine receptor (Homo sapiens) (UniProt P14416); assay: Dopamine D2 receptor (DRD2) small molecule agonists, cell-based qHTS assay (AID 1963594); note: nearly all actives have a fitted effect of over 35% in size
# Sequence of D(2) dopamine receptor (Homo sapiens) (P14416 whole entry, looked up): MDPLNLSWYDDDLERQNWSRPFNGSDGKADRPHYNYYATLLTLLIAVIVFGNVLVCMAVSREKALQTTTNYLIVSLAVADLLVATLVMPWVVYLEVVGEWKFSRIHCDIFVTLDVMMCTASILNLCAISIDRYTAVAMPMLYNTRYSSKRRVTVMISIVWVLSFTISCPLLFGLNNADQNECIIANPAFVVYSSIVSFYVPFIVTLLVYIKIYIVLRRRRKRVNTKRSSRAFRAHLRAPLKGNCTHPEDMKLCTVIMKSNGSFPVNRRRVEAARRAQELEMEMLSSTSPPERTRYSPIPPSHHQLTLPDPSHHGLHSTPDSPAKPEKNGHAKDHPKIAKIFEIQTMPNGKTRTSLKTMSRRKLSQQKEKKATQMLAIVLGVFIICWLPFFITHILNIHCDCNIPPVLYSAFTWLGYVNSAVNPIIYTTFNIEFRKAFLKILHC
# Outline: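 cAMP accumulation in DRD2-HEK293 cells measured by HTRF after 1 h detection; compounds added 10 min before NKH477 (200nM […]) forskolin-analogue stimulation, 30 min at room temperature, with Ro20-1724 present at 0.1 mM final.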
# [20] = target: D(2) dopamine receptor (Homo sapiens) (UniProt P14416); assay: Dopamine D2 receptor (DRD2) small molecule antagonists, cell-based qHTS assay (AID 1963595; active = well fitted inhibition curve with a large enough effect in the signal ratio in the repeat runs, with a control signal flat; the % refers to the signal ratio)
# Outline: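 Cells were plated and grown for 24 h at 37 °C. Ro20-1724 (0.1 mM final) went in first, then compound for 10 min. NKH477 (200 nM) with quinpirole (12 nM) followed for 30 min at RT, then HTRF detection reagents for 1 h.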
SMILES,Potency [1],Potency [2],Potency [3],outcome [4],outcome [5],Potency [6],Potency [7],Potency [8],Potency [9],Potency [10],Potency [11],Potency [12],Potency [13],Potency [14],Potency [15],Potency [16],Potency [17],Potency [18],Potency [19],Potency [20]
O=C1OC(=O)c2cccc3cccc1c23,inactive,27.6 µM (active),inactive,inactive,inactive,inactive,inactive,inactive,inactive,inactive,inactive,inactive,inactive,inactive,inactive,inactive,inactive,inactive,inactive,inactive
FC(F)OC(Cl)C(F)(F)F (configuration not stated),inactive,inactive,inactive,inactive,inactive,inactive,inactive,inactive,inactive,inactive,inactive,inactive,inactive,inactive,inactive,inactive,inactive,inactive,inactive,inactive
O=C(O)c1c(Cl)cccc1Cl,inactive,inactive,inactive,inactive,inactive,inactive,inactive,inactive,inactive,inactive,inactive,inactive,inactive,inactive,inactive,inactive,inactive,inactive,inactive,inactive
C=CC1CC2C=CC1C2 (configuration not stated),inactive,inactive,inactive,inactive,inactive,inactive,inactive,inactive,inactive,inactive,inactive,inactive,inactive,inactive,inactive,inactive,inactive,inactive,inactive,
CN1C(=O)CC(c2ccccc2)C1=O (configuration not stated),inactive,inactive,inactive,inactive,inactive,inactive,inactive,inactive,inactive,inactive,inactive,inactive,inactive,inactive,inactive,inactive,inactive,inactive,inactive,
CC(=O)CCc1ccc(O)cc1,inactive,inactive,inactive,inactive,inactive,inactive,inactive,inactive,inactive,inactive,inactive,inactive,inactive,inactive,inactive,inactive,inactive,inactive,inactive,inactive
CC1CCCO1 (configuration not stated),inactive,inactive,inactive,inactive,inactive,inactive,inactive,inactive,inactive,inactive,inactive,inactive,inactive,inactive,inactive,inactive,inactive,inactive,inactive,inactive
CCCCCCOC(=O)CCC,inactive,inactive,inactive,inactive,inactive,inactive,inactive,inactive,inactive,inactive,inactive,inactive,inactive,inactive,inactive,inactive,inactive,inactive,inactive,inactive
CCCCCCC(O)CCOC(C)=O (configuration not stated),inactive,inactive,inactive,inactive,inactive,inactive,inactive,inactive,inactive,inactive,inactive,inactive,inactive,inactive,inactive,inactive,inactive,inactive,inactive,inactive
CCC(C)(CCC(C)C)C(=O)[O][Sn]([CH3])([CH3])[O]C(=O)C(C)(CC)CCC(C)C (configuration not stated),inactive,30.6 µM (active),inactive,inactive,inactive,inactive,inactive,inactive,inactive,inactive,inactive,inactive,inactive,inactive,inactive,inactive,inactive,inactive,inactive,inactive
Brc1ccccn1,inactive,inactive,inactive,inactive,inactive,inactive,inactive,inactive,inactive,inactive,inactive,inactive,inactive,inactive,inactive,inactive,inactive,inactive,inactive,inactive
N=c1ccn2c(n1)O[C@H]1[C@H](O)[C@@H](CO)O[C@H]12,inactive,inactive,inactive,inactive,inactive,inactive,inactive,inactive,inactive,inactive,1.45 µM (active),inactive,inactive,inactive,inactive,inactive,inactive,inactive,inactive,inactive
Cc1cc(-n2nc3ccc(Cl)cc3n2)c(O)c(C(C)(C)C)c1,inactive,inactive,inactive,inactive,inactive,inactive,inactive,inactive,inactive,inactive,inactive,inactive,inactive,inactive,inactive,inactive,inactive,inactive,inactive,
